Measured values published in PubChem BioAssay AID485314 (National Center for Advancing Translational Sciences (NCATS), 2010).
Out of some 340,000 compounds screened, about 4,500 (1.3%) were called active. Entries that show only a call come without a potency. Not shown: some 5% with an inconclusive outcome. Calls follow the shape of the dose curve; as a rule, active = well fitted inhibition curve with a large enough effect; inconclusive = small, poorly fitted or top-dose-only effect, or another doubt; inactive = no such curve, though single readings can be large or run the other way. Many of the other results were omitted from the sample, so actives are more common in it than they were.

Each molecule was assayed against DNA polymerase beta (Homo sapiens) (UniProt P06746) (assay: qHTS Assay for Inhibitors of DNA Polymerase Beta). Details: Pol beta primer extension/strand displacement, fluorescence kinetic; series mostly up to 114 µM.
Procedure, shortened: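 Values derive from four-parameter Hill fits of normalized kinetic data: reads at 0 and 10 min following addition of 50 nM substrate to 10 nM Pol beta preincubated 15 min with compound.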
Potency is read from the fitted curve at half-maximal effect.

| SMILES | Potency |
| --- | --- |
| COc1cccc(/C=N/Nc2ccc(Cl)nn2)c1 | inactive |
| CCOc1ccc(Nc2nc(Cc3nnc(SCC(=O)NC4CCCC4)n3C)cs2)cc1 | inactive |
| C=C(C)C(=O)Nc1cccc(C2=NOC3(C2)C[C@H](C(N)=O)N(C(=O)C(c2ccccc2)c2ccccc2)C3)c1 (some centres undefined) | 14.1 µM (active) |
| Cc1cccc2nc(-c3ccc(Cl)s3)c(Nc3ccc4c(c3)OCCO4)n12 | inactive |
| Cc1nonc1C(=O)N/N=C/c1ccc(O)cc1 | inactive |
| COc1ccc(OC)c(NC(=O)/C=C/c2ccc(C)o2)c1 | inactive |
| COc1ccc(N2CCN(S(=O)(=O)CCNC(=O)C(c3ccccc3)c3ccccc3)CC2)cc1 | inactive |
| COc1ccc(N2CCN(S(=O)(=O)c3ccc(-c4coc(C)n4)cc3)CC2)cc1 | 31.6 µM (active) |
| COc1ccc(-c2cccc(NS(=O)(=O)c3cc(C)c(OC)c(C)c3C)c2)nn1 | inactive |
| CCc1nnc(NC(=O)/C=C/c2ccc(C)o2)s1 | inactive |
| O=C(COc1ccc(Cl)cc1)Nc1ccccc1CO | inactive |
| O=S(=O)(c1ccc2nc(NCc3ccccc3Cl)ccc2c1)N1CCCCC1 | inactive |
| CN(C(=O)c1ccc2c(c1)N(Cc1cccc(Cl)c1)C(=O)c1ccccc1S2=O)C1CCCCC1 (centres undefined) | inactive |
| CN=C1S/C(=C\c2c(OC)cc(OC)cc2OC)C(=O)N1C | inactive |
| COc1cc(/C=C2/C(=O)NN(c3ccc(F)cc3)C2=O)cc([N+](=O)[O-])c1O | inactive |
| O=C1/C(=C\c2ccccc2Cl)SC(=S)N1CCC(=O)N1CCCc2ccccc21 | inactive |
| COc1cc(OC)cc(C(=O)Nc2cc3nn(-c4ccccc4)nc3cc2Cl)c1 | inactive |
| COc1cc(/C=N/NC(=O)CNC(=O)c2ccncc2)ccc1OC(C)=O | inactive |
| COC(=O)C1=C(C)N(c2ccc(Br)cc2)C(=O)/C1=C\c1ccco1 | inactive |
| CCC(=O)Nc1ccc2nn(-c3ccc(F)cc3)nc2c1 | inactive |
| COc1ccccc1CNC(=O)C(=O)NCC(c1cccs1)S(=O)(=O)c1cccs1 (centres undefined) | inactive |
| Cc1ccc(/C=C2\SC(=S)N(CCC(=O)Nc3ccc(O)cc3)C2=O)cc1 | inactive |
| CC(C)c1ccc(NC(=O)c2ccc3c(O)c(S(=O)(=O)c4ccccc4)c(=O)[nH]c3c2)cc1 | inactive |
| Brc1ccc2c(c1)NC(c1cccnc1)=NC(c1ccccc1)=N2 | inactive |
| Cc1nc2c(-c3ccc(F)cc3)c(C)nn2c(C)c1CCC(=O)NCc1ccco1 | inactive |

| SMILES | Potency |
| --- | --- |
| COc1ccc(C(=O)/C=C/c2ccc(-c3ccccc3)cc2)cc1CSCC(=O)O | inactive |
| O=C(NCCc1ccco1)c1nn(Cc2ccccc2)c(=O)c2ccccc12 | 44.7 µM (active) |
| Cc1cc(Cl)ccc1OCC(=O)N(Cc1ccc(N(C)C)cc1)C1CCS(=O)(=O)C1 (centres undefined) | inactive |
| CC1=C(c2ccc(C)cc2)S(=O)(=O)NC1=NCCCN1CCN(c2cc(C)ccc2C)CC1 | inactive |
| CN(C)[C@@H]1C(=O)C(C(N)=O)=C(O)[C@@]2(O)C(=O)C3=C(O)c4c(O)ccc(Cl)c4[C@@H](O)[C@H]3C[C@@H]12 | 8.91 µM (active) |
| Cc1ccc(OCC(=O)OCc2cc(=O)n3nc(C4CC4)sc3n2)cc1 | inactive |
| CCOC(=O)c1c(NC(=O)CSc2cn(CCNC(=O)c3cccc(C(F)(F)F)c3)c3ccccc23)sc2c1CCC2 | inactive |
| COc1ccc(-c2c3c(=O)n(C)c(=O)n(C)c3c3c(C)nc4ccccc4n23)cc1 | inactive |
| O=C(NCc1ccccn1)c1ccc2nc(-c3ccco3)c(-c3ccco3)nc2c1 | 3.16 µM (active) |
| O=[N+]([O-])C(=c1ccc2c(c1)N1C3=C(CCCC3)CC3CCCCC31N=2)[N+](=O)[O-] (centres undefined) | 39.8 µM (active) |
| COc1ccc(CNC(=O)c2ccc(NC(=O)N3CC4CCCN4c4ccccc43)cc2)cc1 (centres undefined) | inactive |
| CC1(C)Cc2c(C#N)c(SCc3nc4ccccc4[nH]3)nc(N3CCOCC3)c2CO1 | inactive |
| COc1cc(/C=N/NC(=O)c2cc(C)n(-c3ccc(F)cc3)c2C)cc(OC)c1O | inactive |
| CCn1cc(C(=O)N2CCN(c3cc(C)ccc3C)CC2)c(=O)c2cc(S(=O)(=O)N(C)C3CCCCC3)ccc21 | inactive |
| COc1ccc(C(=O)COC(=O)CCCC(=O)Nc2cc(C(F)(F)F)ccc2Cl)cc1 | inactive |
| c1ccc2cc3c(NCCN4CCOCC4)ccnc3cc2c1 | 14.1 µM (active) |
| Cc1ccc(OC(=O)CCC(=O)Nc2ccc(Br)cc2)cc1 | inactive |
| Cc1ccsc1/C=N/Nc1ccc(Cl)nn1 | inactive |
| CCCn1ccc2c(OCC(=O)NCc3ccc(F)cc3)cccc2c1=O | inactive |
| CCOC(=O)c1ccc(-c2ccc(/C=C(\C#N)C(=O)Nc3ccc(OCC)cc3)o2)cc1 | inactive |
| CCN(CC)C(=O)CSc1nc2ccsc2c(=O)n1Cc1ccccc1Cl | inactive |
| CCOc1ccc(Nc2nc3c(S(=O)(=O)c4cccc(Cl)c4)nnn3c3ccsc23)cc1 | inactive |
| O=C(NC(=S)NC1CCS(=O)(=O)C1)c1cccc([N+](=O)[O-])c1 (centres undefined) | inactive |
| CCn1c(SCC(=O)NCc2ccco2)nnc1-c1ccc(N)cc1 | inactive |
| O=S(=O)(NCCNS(=O)(=O)c1ccccc1)c1ccccc1 | inactive |

| SMILES | Potency |
| --- | --- |
| CC(C)(C)C(=O)CSc1nc2ccccc2o1 | inactive |
| NC(=O)c1ccc(NC(=O)COC(=O)c2ccc([N+](=O)[O-])cc2)cc1 | inactive |
| COc1cccc(Cn2c(SCc3ccc(C(=O)N4CCCCC4)cc3)nc3ccncc32)c1 | inactive |
| CCOC(=O)C1CCN(C(=O)CSc2c3c(nc4ccc(Cl)cc24)CCCC3)CC1 | inactive |
| CC(/C=N/NC(=O)c1cc(-c2ccc3ccccc3c2)n[nH]1)=C\c1ccco1 | 12.6 µM (active) |
| O=C(CSc1nc2ccccc2c(=O)[nH]1)Nc1nc(-c2ccc(Br)cc2)cs1 | 4.47 µM (active) |
| Cc1c(C(=O)N2CCCC2)oc2c1-c1nn(CC(=O)NCc3ccc(OC(C)C)cc3)cc1CC2 | inactive |
| COc1ccc(-c2noc(-c3ccc(N4CCN(c5ccccc5)CC4)c([N+](=O)[O-])c3)n2)cc1OC | 89.1 µM (active) |
| CCN(CC)CCOc1ccc2c(c1)C(=NNC(=O)c1ccccn1)c1cc(OCCN(CC)CC)ccc1-2 | 2.82 µM (active) |
| COc1ccccc1NC(=O)C(=O)c1cc(C)n(-c2ccccc2F)c1C | inactive |
| COc1ccc(N2CCN(C(=O)CSCc3nc(-c4ccccc4Cl)oc3C)CC2)cc1 | inactive |
| COc1ccc(Cl)cc1S(=O)(=O)N1CCN(CC(=O)C(C)(C)C)CC1 | inactive |
| COc1ccc(CC(=O)Nc2nnc3n2CCS3)cc1OC | inactive |
| CCOC(=O)c1c(NC(=O)COc2cc(C)ccc2C(C)C)sc(C)c1C | inactive |
| COc1ccc(CNC(=O)CSCc2nc(-c3ccccc3F)oc2C)cc1 | inactive |
| Cc1ccc(NC(=O)CSc2nc3c([nH]c4ccccc43)c(=O)n2-c2ccccc2)cc1Cl | inactive |
| Cc1ccc(CCNC(=O)c2ccc(CNS(=O)(=O)c3ccc(C)cc3)cc2)cc1 | inactive |
| Cc1cccc(N2CCN(S(=O)(=O)c3ccc4[nH]c5c(c4c3)CCCCC5)CC2)c1C | inactive |
| Cc1ccc(-n2nc3ccc(NC(=O)/C=C/c4ccco4)cc3n2)cc1C | 44.7 µM (active) |
| Cc1cccc(C(=O)c2cccc(C)c2)c1 | inactive |
| CCOC(=O)c1ccc(N2C(=O)c3n[nH]c(-c4ccco4)c3C2c2ccc(O)cc2)cc1 (centres undefined) | inactive |
| CCc1cccc(-n2nnc(-c3nsc(NC(=O)c4ccc(C)cc4)n3)c2C)c1 | inactive |
| C=CCn1c(CSc2nc3ccccc3s2)nnc1SCC(=O)NCc1ccco1 | 39.8 µM (active) |
| COc1cccc(CNC(=O)c2ccc3c(c2)N(Cc2ccc(C(F)(F)F)cc2)C(=O)c2ccccc2S3)c1OC | inactive |
| Cc1cccc(C)c1-n1c(C)cc(/C=C2\C(=O)NN(c3ccccc3)C2=O)c1C | inactive |

| SMILES | Potency |
| --- | --- |
| Cc1ccc2nc(-c3ccncc3)cc(C(=O)Nc3ccc4c(c3)OCCO4)c2c1 | inactive |
| CCc1ccc(NC(=O)Cn2c(=O)n(CCC(=O)NCc3ccc4c(c3)OCO4)c(=O)c3ccccc32)cc1 | inactive |
| Cc1cccc(-c2nnc(SCC(=O)N3CCCc4ccccc43)o2)c1 | inactive |
| CCOCCn1c(-c2ccccc2)nc2ccccc21 | inactive |
| CCOc1ccc(-n2c(C)nc3c(cnn3-c3ccc(C)cc3)c2=O)cc1 | inactive |
| CCOc1ccc(NC(=O)c2cc(S(=O)(=O)N3CCCC3)c[nH]2)cc1 | inactive |
| Cc1ccc(NC(=O)c2ccc(CN3CC(=O)N4CCCCC4C3=O)cc2)c(Cl)c1 (centres undefined) | inactive |
| CCC(C)NC(=O)C1c2ccccc2Oc2ccccc21 (centres undefined) | inactive |
| O=S(=O)(NCC1OCCc2ccccc21)c1ccccc1 (centres undefined) | inactive |
| Cc1cc(C(=O)N/N=C/c2ccc(O)c([N+](=O)[O-])c2)c(C)n1-c1ccc(F)cc1 | 20 µM (active) |
| O=C(CCCN1C(=O)/C(=C\c2ccco2)SC1=S)Nc1cccc2ccccc12 | 10 µM (active) |
| O=C(Nc1ccccc1)c1nnsc1S(=O)(=O)c1ccc(Cl)cc1 | 44.7 µM (active) |
| O=c1/c(=C/c2ccc(CNS(=O)(=O)c3ccccc3)o2)sc2n1CCN=2 | 50.1 µM (active) |
| Cc1ccc2nc(COc3ccccc3NC(=O)Nc3ccc(F)c(Cl)c3)cc(=O)n2c1 | inactive |
| O=C(NCCc1ccccc1)c1ccc2c(c1)N(Cc1ccc(F)cc1)C(=O)c1ccccc1S2(=O)=O | inactive |
| O=C(Nc1ccc2nc(SCC(=O)N3CCCc4ccccc43)sc2c1)c1ccc(F)cc1 | inactive |
| Cc1cnc(C(=O)N2CCCC(C(=O)c3ccc(C(F)(F)F)cc3)C2)cn1 (centres undefined) | 14.1 µM (active) |
| O=c1c(NCc2cccs2)nccn1-c1ccccc1 | inactive |
| Cc1ccc(NC(=O)CCC(=O)c2ccc(Br)cc2)cc1 | 89.1 µM (active) |
| CC(=O)NC1C(Oc2ccc(C)cc2)OC2COC(c3ccco3)OC2C1O (centres undefined) | inactive |
| Cc1ccc(-c2cc(C(=O)NN)n[nH]2)o1 | inactive |
| CSc1nnc(SCc2nc3sc(C(=O)O)c(C)c3c(=O)[nH]2)s1 | 6.31 µM (active) |
| c1ccc(-c2ccc(OCCN3CCOCC3)cc2)cc1 | inactive |
| COc1ccc(CCNC(=O)C(=O)NCC(c2ccco2)S(=O)(=O)c2cccs2)cc1OC (centres undefined) | inactive |
